For experiment [1], the system named is PRMT1 (protein arginine N-methyltransferase 1). The experiment in a line: small molecules binding arginine methyltransferase PRMT1 – biochemical, small-molecule microarray, 635 nm fluorescence, primary screen (AID 1088).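 Further: binding of Prmt1 protein to compounds spotted on small-molecule microarray slides.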 The note with it: higher = more signal.
The nature of experiment [2]: growth effects on S. cerevisiae YJM789 – YJM789 clinical isolate, OD600, 24 h, basal, primary screen (AID 1089).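 Further: growth of clinical yeast isolate S. cerevisiae YJM 789 seeded 1000 cells per well; test concentration not given here.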 Particulars: higher = more signal, called active from +8 up or from −8 down.
Experiment [3] is described as follows: S. pombe growth modifiers, basal conditions – strain 972, OD600, 24 h, no modulator, primary screen (AID 1090).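 Further: basal condition with compound alone and no growth modifier present; test concentration not given here.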 Particulars: S. pombe 972 growth, higher = more signal, called active from +8 up or from −8 down.
Experiment [4] in a line: budding yeast growth modifiers under rapamycin – strain BY4716, OD600, 96 h, primary screen (AID 1091). Further: test concentration not given here. Particulars: S. cerevisiae BY4716 + rapamycin, higher = more signal, called active from +8 up or from −8 down.
Experiment [5] concerns the target Torsin-1A-interacting protein 2 (Homo sapiens) (UniProt Q8NFQ8). The experiment in a line: small molecules binding lysate-expressed LULL1 – cell lysate, human LULL1 lysate, 635/667 nm fluorescence, primary screen (AID 1092).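 Further: probe is lysate of COS7 cells overexpressing human LULL1; score merges per-feature 667 nm fluorescence with signal-to-noise.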 Particulars: small-molecule microarray, hLULL1 lysate binding, 635 nm fluorescence; higher = more signal.
Experiment [6] is described as follows: optical density change of DRC41 E. coli – strain DRC41, OD650, 24 h, E. coli filamentation project, primary screen (AID 1093).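 Further: MC1000 strain lacking acrAB efflux and sulA so SOS filamentation is blocked; test concentration not given here.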 The note with it: E. coli DRC41 growth, higher = more signal, called active from +8 up or from −8 down.
Experiment [7] in a line: probe aLefty2 binding to arrayed compounds – biochemical, biotinylated probe, 635/667 nm fluorescence, primary screen (AID 1094).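 Further: score merges spot fluorescence near 667 nm with spot signal-to-noise ratio.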 Particulars: small-molecule microarray, higher = more signal.
Experiment [8] relates to Noggin (protein binding on small-molecule microarray). The experiment can be described thus: small molecules binding Noggin protein – biochemical, 635/667 nm fluorescence, primary screen (AID 1095).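 Further: score merges 667 nm feature fluorescence with signal to noise over triplicate slides.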 The note with it: 635 nm fluorescence, higher = more signal.
For experiment [9], the target named is Neurogenic locus notch homolog protein 3 (Homo sapiens) (UniProt Q9UM47). The experiment in a line: small molecules binding NOTCH3 protein – biochemical, 635/667 nm fluorescence, primary screen (AID 1096). The note with it: small-molecule microarray, 635 nm fluorescence, higher = more signal.
Sequence of Neurogenic locus notch homolog protein 3 (Homo sapiens) (Q9UM47 whole entry, looked up): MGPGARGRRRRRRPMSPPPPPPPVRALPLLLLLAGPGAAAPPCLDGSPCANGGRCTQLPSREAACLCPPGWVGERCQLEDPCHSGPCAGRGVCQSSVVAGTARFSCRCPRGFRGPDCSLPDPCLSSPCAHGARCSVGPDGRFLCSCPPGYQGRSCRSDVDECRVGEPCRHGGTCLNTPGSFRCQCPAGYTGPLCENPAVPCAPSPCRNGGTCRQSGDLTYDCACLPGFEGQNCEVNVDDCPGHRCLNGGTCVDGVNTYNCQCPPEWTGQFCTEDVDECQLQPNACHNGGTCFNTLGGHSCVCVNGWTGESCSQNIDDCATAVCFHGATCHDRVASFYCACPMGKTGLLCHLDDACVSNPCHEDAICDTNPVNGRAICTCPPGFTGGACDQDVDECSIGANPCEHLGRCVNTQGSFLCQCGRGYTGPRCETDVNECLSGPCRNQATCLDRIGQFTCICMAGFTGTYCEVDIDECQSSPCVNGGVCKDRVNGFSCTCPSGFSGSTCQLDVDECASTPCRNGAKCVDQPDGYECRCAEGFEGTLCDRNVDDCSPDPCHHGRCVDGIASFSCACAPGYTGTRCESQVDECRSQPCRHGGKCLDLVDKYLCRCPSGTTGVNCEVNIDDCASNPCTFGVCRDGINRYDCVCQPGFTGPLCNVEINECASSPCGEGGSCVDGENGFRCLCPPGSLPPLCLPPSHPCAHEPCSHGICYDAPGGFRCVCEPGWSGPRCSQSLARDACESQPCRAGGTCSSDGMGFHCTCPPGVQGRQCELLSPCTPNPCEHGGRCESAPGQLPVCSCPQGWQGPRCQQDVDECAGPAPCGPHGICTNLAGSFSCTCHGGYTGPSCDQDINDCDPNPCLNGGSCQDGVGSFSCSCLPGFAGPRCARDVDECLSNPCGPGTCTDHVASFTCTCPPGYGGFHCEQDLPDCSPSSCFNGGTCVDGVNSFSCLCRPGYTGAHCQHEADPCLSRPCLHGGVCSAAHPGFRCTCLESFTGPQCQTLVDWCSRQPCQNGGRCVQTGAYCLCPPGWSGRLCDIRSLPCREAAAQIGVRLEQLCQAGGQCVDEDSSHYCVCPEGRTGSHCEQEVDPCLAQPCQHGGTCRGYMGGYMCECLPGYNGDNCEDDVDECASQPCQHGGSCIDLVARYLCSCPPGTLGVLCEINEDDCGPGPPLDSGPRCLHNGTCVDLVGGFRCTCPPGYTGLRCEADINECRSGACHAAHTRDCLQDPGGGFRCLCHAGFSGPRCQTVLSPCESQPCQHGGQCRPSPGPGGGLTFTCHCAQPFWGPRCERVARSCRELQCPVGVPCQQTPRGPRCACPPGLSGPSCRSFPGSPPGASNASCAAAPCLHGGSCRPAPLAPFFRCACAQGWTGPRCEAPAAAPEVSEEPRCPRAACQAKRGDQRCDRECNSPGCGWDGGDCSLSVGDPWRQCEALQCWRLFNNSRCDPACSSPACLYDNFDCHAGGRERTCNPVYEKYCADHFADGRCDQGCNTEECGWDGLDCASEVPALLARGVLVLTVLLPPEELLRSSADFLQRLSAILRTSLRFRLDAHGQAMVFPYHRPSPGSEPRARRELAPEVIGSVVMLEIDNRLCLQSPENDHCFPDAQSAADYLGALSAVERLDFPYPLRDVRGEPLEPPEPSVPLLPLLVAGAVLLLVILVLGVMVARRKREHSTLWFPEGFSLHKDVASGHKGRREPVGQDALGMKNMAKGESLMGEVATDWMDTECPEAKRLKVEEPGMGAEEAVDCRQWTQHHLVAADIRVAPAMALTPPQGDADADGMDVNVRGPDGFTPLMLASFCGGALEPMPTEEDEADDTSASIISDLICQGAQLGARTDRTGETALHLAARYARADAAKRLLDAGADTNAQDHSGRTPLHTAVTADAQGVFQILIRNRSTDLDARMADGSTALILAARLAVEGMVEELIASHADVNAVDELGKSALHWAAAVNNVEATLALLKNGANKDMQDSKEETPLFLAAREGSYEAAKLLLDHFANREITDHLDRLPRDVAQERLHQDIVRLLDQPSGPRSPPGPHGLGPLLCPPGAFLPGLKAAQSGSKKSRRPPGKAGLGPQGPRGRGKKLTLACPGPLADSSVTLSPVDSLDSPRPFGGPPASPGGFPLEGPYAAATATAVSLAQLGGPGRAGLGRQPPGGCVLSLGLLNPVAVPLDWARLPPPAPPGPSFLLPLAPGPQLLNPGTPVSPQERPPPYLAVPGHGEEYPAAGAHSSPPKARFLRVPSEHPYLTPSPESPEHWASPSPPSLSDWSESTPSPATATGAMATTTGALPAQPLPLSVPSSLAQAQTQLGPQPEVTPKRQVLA
Experiment [10] can be described thus: probe aEGFR binding to arrayed compounds – biochemical, biotinylated probe, 635/667 nm fluorescence, primary screen (AID 1097).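 Further: probe is a biotinylated anti-EGFR antibody binding compounds printed on slides; score combines fluorescence near 667 nm and signal to noise of each spot.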 The note with it: small-molecule microarray, higher = more signal.

Active and inactive are the calls of the source.

Sequence of Torsin-1A-interacting protein 2 (Homo sapiens) (Q8NFQ8 whole entry, looked up): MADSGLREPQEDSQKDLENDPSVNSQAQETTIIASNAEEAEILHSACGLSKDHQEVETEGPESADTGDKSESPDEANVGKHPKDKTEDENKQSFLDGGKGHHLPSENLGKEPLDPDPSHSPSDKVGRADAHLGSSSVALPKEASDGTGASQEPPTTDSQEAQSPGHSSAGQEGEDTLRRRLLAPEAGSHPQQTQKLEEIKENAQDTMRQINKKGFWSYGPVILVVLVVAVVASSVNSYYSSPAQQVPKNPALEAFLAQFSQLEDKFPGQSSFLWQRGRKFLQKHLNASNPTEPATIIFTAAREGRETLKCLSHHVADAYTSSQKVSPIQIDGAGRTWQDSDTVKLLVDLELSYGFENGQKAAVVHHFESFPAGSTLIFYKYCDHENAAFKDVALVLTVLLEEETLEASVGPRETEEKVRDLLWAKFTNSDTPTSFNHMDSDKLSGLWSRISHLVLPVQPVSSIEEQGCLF

Consider `COCCOC(=O)N1C(=O)[C@@]2(c3cc(C#CCC(C(=O)OC)C(=O)OC)ccc31)[C@H](C(N)=O)[C@H]1C(=O)O[C@H](c3ccccc3)[C@H](c3ccccc3)N1[C@@H]2c1ccccc1OCCO`, for which the composite z-score in experiment [1] is 1.55; in [5] it was 1.89; in experiment [7], -0.204; in experiment [8] it was 1.56; in experiment [9], 1.06; in experiment [10], -0.0661. The z-score in experiment [2] is -2.36 (inactive); in [3] it was -1.12 (inactive); in [4], 2.65 (inactive); in [6] it was 0.533 (inactive).
On to `C=C(C(=O)CC[C@@H](OC(=O)c1ccccc1-c1ccccc1C(=O)O)c1ccc(OCCO)cc1)C(C)C`, for which the composite z-score is 1.55 in [1]; 1.25 in experiment [5]; 0.0028 in experiment [7]; 1.35 in experiment [8]; 1.15 in experiment [9]; -0.0755 in experiment [10]. Besides, the z-score in [2] was -0.694 (inactive); in experiment [3], -1.26 (inactive); in [4], -1.3 (inactive); in [6], 0.416 (inactive).
For the molecule `C=CCOC(=O)[C@@H]1[C@H]2C(=O)O[C@H](c3ccccc3)[C@H](c3ccccc3)N2[C@H](c2ccc(OCCOC(=O)[C@H]3C[C@H]4C(=O)N[C@@H](CCCCN(C)C)C(=O)N4[C@H]3c3cccc(OCCO)c3)cc2)[C@@]12C(=O)Nc1ccccc12`, the composite z-score in experiment [1] was 0.831; in [5] it was 0.729; in experiment [7] it was 0.0897; in experiment [8] it was 0.221; in experiment [9], -0.414; in experiment [10], -0.0039. For the same molecule, the z-score in [2] is -0.292 (inactive); in [3] it was 1.12 (inactive); in experiment [4], 0.171 (inactive); in [6], -0.0426 (inactive).
`CN1C(=O)C2CC=C(C3=CCO[C@@H]3[C@H]3CCCN3S(=O)(=O)c3ccccc3[N+](=O)[O-])CC2C1=O` (stereo not given in full): the composite z-score was 0.0659 in [1]; 0.283 in [5]; -0.203 in [7]; -0.194 in experiment [8]; 0.01 in [9]; -0.171 in experiment [10]. In addition, the z-score in experiment [2] was -0.0649 (inactive); in experiment [3] it was -0.706 (inactive); in [4] it was -0.0153 (inactive); in [6], -0.66 (inactive).
Regarding `N#Cc1ccc(NN2C(C(O)c3ccc(B(O)O)cc3)C=CC3CN(c4ccccc4)C(=O)C32)cc1` (stereo not given), the composite z-score in experiment [1] is -0.188; in experiment [5], 0.847; in experiment [7], -0.0576; in experiment [8], -0.345; in experiment [9], 0.0787; in experiment [10], -0.0828. For the same molecule, the z-score was 0.587 (inactive) in experiment [2], 0.896 (inactive) in experiment [3], 1.88 (inactive) in [4] and 1.28 (inactive) in experiment [6].
As to `C=CC[C@H](OC(=O)Nc1ccc(SC)cc1)c1ccc(O)c(F)c1`, the composite z-score in experiment [1] is -0.487; in [5], 1.04; in experiment [7], -0.106; in experiment [8], -0.176; in experiment [9] it was 0.223; in experiment [10] it was -0.14. Also, the z-score in experiment [2] was -22.7 (active); in [3], -19.7 (active); in experiment [4], -1.19 (inactive); in experiment [6], 0.622 (inactive).
On to `C[C@]1(C(=O)NCC(F)(F)F)c2ccccc2C(=O)N(Cc2cc(C(F)(F)F)cc(C(F)(F)F)c2)[C@H]1c1ccc(CO)cc1`, for which the composite z-score in [1] was 0.594; in experiment [5], 1.35; in experiment [7], -0.114; in experiment [8], -0.736; in [9] it was -0.802; in experiment [10], -0.11. For the same molecule, the z-score in [2] is 0.182 (inactive); in [3], -0.0136 (inactive); in [4], -0.0066 (inactive); in experiment [6] it was 1.07 (inactive).
As to `COC(=O)C(CC#Cc1ccc2c(c1)[C@]1(C(=O)N2)[C@H](c2ccc(OCCO)cc2)N2[C@H](c3ccccc3)[C@H](c3ccccc3)OC(=O)[C@H]2[C@@H]1C(N)=O)C(=O)OC`, the composite z-score in experiment [1] is 1.06; in experiment [5] it was 2.03; in experiment [7], -0.134; in [8] it was 0.122; in [9], 0.0497; in [10], -0.19. Moreover, the z-score is 1.76 (inactive) in experiment [2], 1.23 (inactive) in experiment [3], 6.23 (inactive) in [4] and -0.0446 (inactive) in experiment [6].
For `COCCOC(=O)N1C(=O)[C@@]2(c3cc(C#CCC(C(=O)OC)C(=O)OC)ccc31)[C@H](C(=O)N1CCc3cc(OC)c(OC)cc3C1)[C@H]1C(=O)O[C@H](c3ccccc3)[C@H](c3ccccc3)N1[C@@H]2c1ccccc1OCCO`, the composite z-score in [1] was 1.53; in experiment [5], 2.34; in experiment [7], -0.0754; in experiment [8], 1.76; in experiment [9], 1.01; in [10] it was 0.0209. In addition, the z-score in [2] is 1.32 (inactive); in experiment [3], 1.02 (inactive); in experiment [4], 4.36 (inactive); in experiment [6] it was 1.09 (inactive).
With `O=C1O[C@H](c2ccccc2)[C@H](c2ccccc2)N2[C@H]1[C@@H](C(=O)O)[C@]1(C(=O)Nc3ccccc31)[C@H]2c1ccc(OCCO)cc1`, the composite z-score in experiment [1] is 1.53; in experiment [5] it was 3.27; in [7], -0.065; in experiment [8] it was 0.286; in [9] it was 0.33; in experiment [10] it was -0.177. Moreover, the z-score in [2] was -0.0404 (inactive); in experiment [3], 0.414 (inactive); in [4] it was -0.303 (inactive); in experiment [6] it was 1.36 (inactive).
Consider `C=C(COC)C(=O)CC[C@H](OC(C)=O)c1ccc(CO)o1`, for which the composite z-score in [1] is -0.451; in [5], 2; in experiment [7], -0.0963; in [8], 1.31; in experiment [9] it was 0.651; in experiment [10] it was -0.067. Besides, the z-score in [2] is -1.16 (inactive); in experiment [3], -0.603 (inactive); in experiment [4] it was -1.46 (inactive); in experiment [6], 1.5 (inactive).
For `C=CCC(OC(C)=O)[C@@H]1[C@@H](N(Cc2ccc(-c3ccccc3)cc2)C(=O)Cc2ccc(OC)cc2)c2cc(OCCCO)ccc2N1C(=O)c1ccc2ccccc2c1` (stereo not given in full), the composite z-score in [1] is 0.238; in experiment [5], 0.622; in [7], -0.154; in [8] it was 0.138; in experiment [9], 0.0678; in experiment [10], -0.17. In addition, the z-score is -0.675 (inactive) in [2], 0.121 (inactive) in [3], -0.193 (inactive) in experiment [4] and -0.584 (inactive) in experiment [6].
With `C=C(COC)C(=O)CC[C@H](OC(C)=O)c1ccccc1OCCO`, the composite z-score was 1.39 in [1]; -0.323 in experiment [5]; -0.166 in [7]; 0.985 in [8]; 0.367 in experiment [9]; -0.262 in [10]. In addition, the z-score in [2] is 0.556 (inactive); in experiment [3] it was -2.58 (inactive); in experiment [4], -0.401 (inactive); in experiment [6], 1.32 (inactive).
Take `COCCOC(=O)N1C(=O)[C@@]2(c3cc(C#CC4(O)CCCCCC4)ccc31)[C@H](C(N)=O)[C@H]1C(=O)O[C@H](c3ccccc3)[C@H](c3ccccc3)N1[C@@H]2c1ccc(OCCO)cc1`: the composite z-score in experiment [1] was 1.54; in experiment [5], 2.51; in experiment [7], 0.0723; in [8] it was 1.2; in experiment [9], 1.09; in experiment [10], 0.104. For the same molecule, the z-score in experiment [2] was 1.73 (inactive); in [3], -0.0624 (inactive); in [4], 5.03 (inactive); in experiment [6], 0.662 (inactive).

For the origin of these results see PubChem BioAssay.
